Hit rate of the full screen: of about 69,000 compounds, about 8,600 (12%) showed an effect of 50% or more. The sample as a whole holds a higher share of strong results than the screen did.

This assay relates to Plasmodium berghei. Put plainly: Screen against P. berghei liver stage (PbLuc), transformed with Luciferase, at 10uM. Type of assay: functional, HepG2. Conditions: tested at 10 uM.
As to `Cc1ccc2nc(NCCN3CCOCC3)n(C)c(=O)c2c1`, the INHIBITION is -22.4%. For `Cc1cnc(N2CC3(CCN(Cc4cccnc4)C3)C2)nc1` the value was 27.2%; for `CCCOCCNc1nc2c(s1)c(C)nn2C`, -18.6%; for `COCCOCC(=O)N1C[C@@H]2CC[C@H](Oc3cccc(F)c3)[C@@H]2C1`, -71.9%. Turning to `O=C(NCC1CCCN(Cc2cccc3nonc23)C1)c1ccc[nH]1` (stereo unspecified), the INHIBITION stood at 70.3%. Consider `CCN(Cc1cccc2c1OCO2)C(=O)NCCOC`, for which the INHIBITION is 31.3%. Consider `Cc1oc(-c2nc(C#N)c(NC(C)C)o2)cc1S(=O)(=O)N1CCCCC1`, for which the INHIBITION is 60.1%. Take `CS(=O)(=O)N1CCOCC2(CCN(Cc3ccc[nH]3)CC2)C1`: the INHIBITION is 57.1%. As for `CS(=O)(=O)NCCN1CCCC1c1noc(C2CC2)n1` (stereo unspecified), the INHIBITION is on record as 0.914%. For the compound `CNC(=O)[C@@H]1C[C@@H](NC(=O)Cc2cccs2)CN1C1CCOCC1`, the INHIBITION is 23.5%. For `O=C(NCc1cnc2n1CCN(Cc1nccs1)C2)c1ccno1` the value was 23.1%; for `CCn1ccc(C(=O)N2CCCC2(C)c2nc(C)cc(N(C)C)n2)n1` (stereo unspecified), -4.51%; for `Cc1cccc(CN2CCc3ncnc(N4CCCC4)c3CC2)n1`, -27.4%.

With `Cn1ncc2c1CCCC2NCc1cccnc1` (stereo unspecified), the INHIBITION is listed as 3.3%.

Consider `COCC1CC2(CCN(Cc3nc(C)cs3)CC2)CO1` (stereo unspecified), for which the INHIBITION was 14.9%.

Take `O=C(c1cnc(O)cn1)N1CCCC1c1nc2cc(F)ccc2[nH]1` (stereo unspecified): the INHIBITION was found to be 17.5%.

Consider `Cc1cc(NC2CCc3nc(C(C)C)nn3C2)n2ncnc2n1` (stereo unspecified), for which the INHIBITION is 49.1%. In the case of `O=C(c1cccnc1)N1Cc2[nH]nc(COCCO)c2C1`, the INHIBITION was 40.8%. The result for `CN(Cc1cccnc1)C1CC2(CCN(c3ncccn3)CC2)C1` reads -20.8%. For `Cc1ccc2cc(C(=O)NCCN3CCS(=O)(=O)CC3)c(C)nc2c1` the value was 74.7%. For `Cc1cc(-c2cnc(N3CCCC3)nc2-c2ccc(C)s2)on1` the value was 32.3%; for `CN1CCC(N(C)C(=O)CSc2ccc(F)c(F)c2)C1=O` (stereo unspecified), -0.897%; for `Cc1noc(C)c1CN1CC[C@H]2OCC[C@@H](C(=O)NCC3CC3)[C@H]2C1`, 54.7%. For `CCN1CC(C(=O)N(C)Cc2cc3cc(F)ccc3[nH]2)CC1=O` (stereo unspecified), the INHIBITION is given as -14.1%. The result for `Cn1c2ccc(F)cc2c2ncn(CCCN(CCO)CCO)c(=O)c21` reads 24.7%.

`O=S(=O)(C1CC1)N1CCC2(CN(c3ccccn3)C2)C1`: the INHIBITION was 24.9%. For `Cc1cc(C(N)=O)ccc1NC(=O)N1CCN(c2cccs2)CC1` the value was 65.6%; for `Cc1cc(OCCC(=O)Nc2cccc(F)c2)nnc1C`, -9.93%. For `O=C(Nc1ccccc1)N1CCN(Cc2noc(C3CC3)n2)CC1` the value was 17.4%; for `CCS(=O)(=O)N1CCc2c(cccc2NCc2ncc[nH]2)C1`, 27.6%; for `CCN1CCC(NC(=O)CN2CCCCC2Cn2cncn2)CC1` (stereo unspecified), -36.1%. For `COCCN1CCC12CCN(C(=O)c1ccc3[nH]ccc3c1)C2` (stereo unspecified), the INHIBITION is 27.6%. The result for `CC(C)(Oc1ccc(C(N)=O)cc1)C(=O)N(CCC#N)C1CC1` reads 23.3%; that for `COc1ccc(S(=O)(=O)N2CCOC(C)(C(N)=O)C2)cc1` (stereo unspecified), -2.605%; that for `Cc1ccc(CC(=O)N2CC[C@@H]3NC(=O)CC[C@@H]32)cc1`, 58.5%.

In the case of `CCCn1cc(C(=O)n2nc(C)cc2C)c(S(=O)(=O)N2CCSCC2)n1`, the INHIBITION is 0%. For `CCCOc1ccccc1C(N)CC(C)C` (stereo unspecified) the value was 80.9%. On to `O=C(c1ccccn1)N1Cc2ccccc2OC2(CCOCC2)C1`, for which the INHIBITION is given as 48.4%. Turning to `Cc1cc(-c2nn(C)c(Cl)c2CN2CCC3(CC2)[C@H](O)C[C@@H]3O)no1`, the INHIBITION came out at 50.3%. The result for `CCC(C)NC(=O)Cn1c(Nc2cc(C)cc(C)c2)nc(C)cc1=O` (stereo unspecified) reads 55.4%; that for `CN(C)c1ncc(NC(=O)N2CCC(CN3CCCC3)C2)cn1` (stereo unspecified), -45%. For `O=C(c1n[nH]cc1Cl)N1CCSCC1` the value was -10.6%; for `CC(=O)NCCNC(=O)CN1CCOC(Cn2cccn2)C1` (stereo unspecified), 9.29%; for `CN1C(=O)CC(C(=O)O)C12CCN(Cc1ccc(F)cc1Cl)CC2` (stereo unspecified), 18.8%. For `Cc1cc(C2CCCN2Cc2cc(=O)n(C)c(=O)n2C)no1` (stereo unspecified) the value was -10.3%; for `O=S1(=O)NCC2(CCCN(Cc3cccnc3)C2)Oc2ncccc21` (stereo unspecified), 40.8%; for `Cc1ccc(C)c(N2CCN(CC3(O)CCNC3)CC2)c1` (stereo unspecified), 50.5%. `CCN(C(=O)CCn1cccn1)C1CC1`: the INHIBITION is 36.2%. For `Cn1cc(-c2cnc(N3CCOCC3)nc2)cc1C(=O)NCCC#N`, the INHIBITION is given as 47.4%. Consider `C[C@@H](O)CNC(=O)c1nc(CC(=O)Nc2cccc(C(F)(F)F)c2)no1`, for which the INHIBITION is recorded as 29.9%. Take `COc1ccc(C2=CCN(C(=O)C3CCC3)CC2)cc1`: the INHIBITION amounted to -6.44%. On to `Cc1cc(C(=O)N2CCCC(C(=O)c3nccn3C)C2)c(=O)[nH]c1C` (stereo unspecified), for which the INHIBITION turned out to be 25.9%. The result for `O=C(CSCC1CC1)N1CCCN(c2ccc(F)cc2)CC1` reads 59.4%; that for `CC(C)N(C)C(=O)c1ccc(Cl)c(NC(=O)CCN2C(=O)CCC2=O)c1`, 35.2%; that for `c1cncc(COCc2nnn3c2CN(Cc2ccsc2)CC3)c1`, -9.26%. For `c1cc(CO[C@@H]2CC[C@H]3[C@H]2OCCN3Cc2ccoc2)ccn1` the value was 55.7%.
